RORgamma inh: ROR gamma (mouse) transcription inhibition; Drosophila S2 Gal4-RORgamma UAS-luciferase reporter, 20 h; Potency, µM (doses to about 53.6 µM), without a hit: top-dose activity change, negative = inhibition, hits mostly inhibitors; 310,000 compounds, 5.4% hits; AID 2551; also: nearly all actives have a fitted effect of over 60% in size
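Drosophila Schneider cells stably carrying a metallothionein-driven Gal4 DBD–ROR gamma fusion and a UAS-Photinus luciferase reporter were exposed to compound for 1 hr, then induced with copper sulfate (700 uM final) for 20 hr at ambient temperature before luminescence reading.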
PLK1 PBD inh: PLK1 (human) polo-box domain binding inhibition; P53350; Plk1 PBD binding of FITC phosphopeptide, fluorescence polarization; Potency, µM, inactives show max response, negative = inhibition, actives largely listed as inhibitors; 360,000 compounds, 2.8% hits; also: series mostly up to about 57 µM; nearly all actives have a fitted effect of over 65% in size
Target sequence (P53350 whole entry, looked up, the tested form may be a part): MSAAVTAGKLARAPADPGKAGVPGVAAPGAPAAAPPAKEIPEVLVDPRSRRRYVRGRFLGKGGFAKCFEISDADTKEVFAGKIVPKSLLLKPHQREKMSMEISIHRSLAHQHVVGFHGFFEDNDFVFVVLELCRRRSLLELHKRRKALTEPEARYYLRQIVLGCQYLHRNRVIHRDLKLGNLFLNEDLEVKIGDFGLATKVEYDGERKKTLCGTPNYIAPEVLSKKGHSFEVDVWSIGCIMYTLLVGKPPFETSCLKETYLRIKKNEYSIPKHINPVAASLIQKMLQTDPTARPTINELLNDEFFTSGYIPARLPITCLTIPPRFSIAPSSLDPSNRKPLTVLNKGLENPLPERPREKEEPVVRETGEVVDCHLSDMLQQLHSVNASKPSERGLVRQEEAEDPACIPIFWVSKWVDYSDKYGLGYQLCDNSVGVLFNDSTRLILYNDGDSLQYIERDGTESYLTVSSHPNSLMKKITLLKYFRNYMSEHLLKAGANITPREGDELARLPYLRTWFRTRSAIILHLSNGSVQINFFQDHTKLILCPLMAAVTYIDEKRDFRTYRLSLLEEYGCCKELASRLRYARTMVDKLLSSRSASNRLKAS
Sfp inh: inhibitors of Bacillus subtilis Sfp phosphopantetheinyl transferase. Q9F4F7. Biochemical Sfp PPTase activity, qHTS. Potency, µM, inactives show largest response in the series, negative = inhibition, most hits filed as inhibitors. 310,000 compounds, 3.5% hits;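 also: the enzyme is Sfp with the accession as filed and its product quenches rhodamine fluorescence; 0% = enzyme reaction without inhibitor and -100% = no enzyme wells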
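Reaction rates are the 30-min fluorescence difference (ex 525, em 598 nm) in wells containing 15 nM Sfp, 5 uM rhodamine-CoA and 12.5 uM BHQ-2-YbbR at pH 7.6 with 10 mM MgCl2.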
ALDH1A1 block: blocks purified human ALDH1A1 activity. Purified ALDH1A1, NADH fluorescence, propionaldehyde substrate. Potency, µM (highest dose often 75.3 µM), for the others: at the top dose activity, negative = inhibition, usual class: inhibitors. 220,000 compounds, 7.3% hits; active = well fitted inhibition curve with a large enough effect, not every such curve was filed as active; inconclusive = small, poorly fitted or top-dose-only effect, or another doubt; inactive = no such curve, though single readings can be large or run the other way;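 also: plate controls were no enzyme wells and a reference inhibitor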
Gal4-VP16 FLuc: inhibits Gal4-VP16 luciferase reporter, ROR gamma counter-screen; Potency, µM (series often up to 53.6 µM), for the others: top-dose activity, negative = inhibition, actives largely listed as inhibitors; Drosophila S2 Gal4-VP16 UAS-luciferase, luminescence, 20 h; 310,000 compounds, 3.5% hits;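 also: Gal4-VP16 expression switched on by copper sulfate through the metallothionein promoter; nearly all actives have a fitted effect of over 50% in size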
An asterisk follows results filed as active; ? = inconclusive; / = no result given; [ ] = dose if it differs, or a comment. Hits are enriched below; roughly 12% of the tested compounds scored in any of these assays. Unless noted, calls follow the shape of the dose curve; as a rule, active = well fitted curve in the direction sought with a large enough effect; inconclusive = small, poorly fitted or top-dose-only effect, or another doubt; inactive = no such curve, though single readings can be large; an effect the other way counts as inactive or inconclusive. Unless noted, % is scaled to controls: 0 for no effect and ±100 for the full control effect; potency is read from the fitted curve at half-maximal effect.

SMILES	RORgamma inh	PLK1 PBD inh	Sfp inh	ALDH1A1 block	Gal4-VP16 FLuc
Cc1ccc(CN2CCC(CNS(=O)(=O)c3ccc(-c4ccc(=O)[nH]n4)s3)CC2)cc1	0%	30µM*	5%	/	-1%
COc1cccc(Nc2ncc3nc(-c4ccc(Cl)cc4)c(=O)n(C4CC4)c3n2)c1	13%	/	2%	?	-7%
CCC1(c2ccc(F)cc2)NC(=O)N(CC(=O)N(C)C2CCS(=O)(=O)C2)C1=O (centres undefined)	/	-1%	/	/	/
COc1cccc(-c2coc3cc4oc(=O)c(CCC(=O)O)c(C)c4cc23)c1	-9%	-7%	3%	/	13µM*
CCCCC(=O)Nc1ccc(N2CCN(C(=O)c3ccco3)CC2)cc1	-11%	-8%	24%	/	3%
Cc1ccnc(N=O)c1	/	11µM*	/	/	/
COc1ccc(C(=O)CC(=O)C(=O)Nc2cccc(F)c2)cc1	7.1µM*	-6%	9%	/	7.1µM*
Cc1ccc(S(=O)(=O)NCc2ccccc2)cc1C(=O)NCC(=O)Nc1c(C)cccc1C	/	2%	/	/	/
Cc1cccc(C)c1NC(=O)CN1CCCCCC1	20%	/	14%	/	-1%
O=C(NN=Cc1ccc(Cl)cc1Cl)C1CC1	/	-3%	/	/	/
Nc1ccn(C2OC(COC(=O)C34CC5CC(CC(C5)C3)C4)C(O)C2O)c(=O)n1 (centres undefined)	/	-7%	/	/	/
O=C(N/N=C/c1c(Cl)cccc1Cl)c1cccc(F)c1	?	3%	27%	9%	?
Cc1c(CC(=O)O)c(=O)oc2c(C)c3occ(-c4ccc(Br)cc4)c3cc12	-10%	30µM*	-17%	/	-12%
CN(Cc1ccccc1)C(=O)c1[nH]cnc1C(=O)NCC(=O)OC(C)(C)C	?	0%	14%	/	-27%
COc1ccc(Cn2c3nc4ccccc4nc3c3c(=O)n(Cc4ccco4)cnc32)cc1	10µM*	/	4.5µM*	?	?
c1ccc(Sc2ncccn2)nc1	-11%	27µM*	-28%	-11%	3%
CC(=O)C1C(=O)c2c(cccc2[N+](=O)[O-])C1=Nc1cccc(Cl)c1 (centres undefined)	-2%	-10%	56µM*	/	-5%
Cn1ccnc1SCC(=O)N(C1CCCCC1)C1CCCCC1	11µM*	-6%	1%	-16%	?
COc1cccc(C(=O)CSc2nccn2C)c1	10µM*	-6%	56µM*	/	?
COCC1=C2c3ccccc3[C@@H]3CNC(=O)C3(C(=O)OC)C[C@@H]2n2c(=O)n(-c3ccccc3)c(=O)n2C1 (some centres undefined)	0%	/	4%	0%	0%
COc1cc(/C=C/C(=O)c2c(O)ccc3c(C)cc(=O)oc23)ccc1O	13µM*	-20%	-16%	-3%	?
CCOc1ccccc1C1CC(=O)NC2=C1C(=O)CC(C)(C)C2 (centres undefined)	37%	27µM*	14%	2%	0%
CCc1nc(N2CCN(C(=O)c3ccco3)CC2)c2oc3ccccc3c2n1	0%	-10%	-11%	-9%	10%
CCS(=O)(=O)c1ccc(O)c(NC(=O)/C=C/c2ccc(Cl)cc2)c1	15%	-12%	-10%	/	-5%
Cc1ccc2cc(C(c3nnnn3C3CCCC3)N(Cc3ccccc3)Cc3ccco3)c(=O)[nH]c2c1 (centres undefined)	25%	-2%	?	?	2%
SMILES	RORgamma inh	PLK1 PBD inh	Sfp inh	ALDH1A1 block	Gal4-VP16 FLuc
Cc1ccc(-c2csc(=Nc3cccnc3)n2CCCN2CCCC2=O)cc1C	?	-25%	-5%	7.9µM*	-23%
COCCCNC(=S)NNC(=O)c1cc(Cl)c(O)c(Cl)c1	-5%	-12%	-13%	/	-11%
Cc1cc(NC(=O)CN2CCOCC2)n(-c2nc3ccccc3s2)n1	3.5µM*	-2%	-17%	22µM*	1%
O=C(NCCc1ccccc1)C1CCN(S(=O)(=O)N2CCCCCC2)CC1	40%	0%	1%	7.1µM*	0%
CC(C)C(=O)OCc1cn(-c2ccc(Cl)c(Cl)c2)nn1	25%	21µM*	-2%	?	-20%
S=C(NCc1cccs1)Nc1cccc(Cl)c1Cl	10µM*	-27%	10%	?	8.9µM*
O=C(NNC(=O)c1ccccc1C(=O)O)c1ccc(-c2ccccc2)cc1	14µM*	/	-1%	?	1%
CCNC(=S)N/N=C(\C)c1ccco1	4µM*	-29%	56µM*	?	13µM*
C[C@@H]1CCCCO[C@@H](CN(C)Cc2ccncc2)[C@@H](C)CN([C@H](C)CO)C(=O)c2cc(NC(=O)c3ccccc3)ccc2O1	/	-13%	/	/	/
COc1cccc(Cn2c(=O)c(-c3cccc(C#N)c3)nc3cnc(N4CCOCC4)nc32)c1	-27%	/	23%	?	0%
O=C(NCc1ccco1)c1nn2c(C(F)(F)F)cc(-c3cccs3)nc2c1Br	-37%	-12%	20µM*	22µM*	-4%
CC(=O)Nc1sc2c(c1C(c1ccccn1)N1CCCC1)CCCC2 (centres undefined)	-36%	-19%	45µM*	?	-5%
CCn1c(C)c(CS(=O)(=O)c2ccccc2)[nH]c1=O	?	3.4µM*	25µM*	22µM*	?
O=C(CN1C(=O)S/C(=C\c2cccs2)C1=O)Nc1ccc(O)cc1C(=O)O	-1%	24µM*	-22%	/	?
C=CCn1c(-c2ccccc2)n[nH]c1=S	?	8.4µM*	5µM*	-12%	0%
CCOc1ccc(/C=N/Nc2ccc(Cl)nn2)c(O)c1	1.6µM*	-11%	-1%	/	2µM*
O=C(Nc1ccc(F)cc1)C(CCc1ccccc1)N1CCN(c2ccncc2)CC1 (centres undefined)	/	2%	/	/	/
Cc1ccc(S(=O)(=O)CS(=O)(=O)c2ccc(C)cc2)cc1	/	-2%	/	/	/
O=C(CSc1nnc2c(n1)[nH]c1ccccc12)Nc1ccc2c(c1)OCO2	-5%	27µM*	45µM*	?	10%
Cc1cc(N2CCOCC2)nc(NCc2ccccc2)n1	7%	-6%	-25%	7%	?
O=C(CCCc1nc(-c2ccccc2)no1)NCc1cccnc1	?	-8%	-6%	14µM*	5.6µM*
COc1ccc(C=O)c(-c2c(-c3ccccc3OC)sc3ccccc23)c1	/	5%	/	/	/
O=C(Nc1nnc(Cc2ccc(Cl)cc2)s1)C1CCCO1 (centres undefined)	10%	24µM*	-27%	14µM*	?
CCN(CC)C(=O)c1[nH]cnc1C(=O)N[C@@H](C)C(=O)OCc1ccccc1	-24%	-9%	12%	-2%	-6%

Screening data (PubChem)
